Results: PubChem BioAssay AID588850 (Sanford-Burnham Center for Chemical Genomics, 2011)
In all, about 360,000 compounds went through this assay and about 3,100 (0.86%) were called active. The sample holds actives, similar compounds and a random draw of the others, so the mix is not that of the screen.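 How the source made its calls: active means at least 50% inhibition at 5 µM, scaled per plate between neutral and stimulator controls; inactive means the rest.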

Assay: inhibitors of PAF-induced NF-kB signaling, primary screen, cell-based, GFP fluorescence, uHTS (AID 588850);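 further: PAF is a Pseudomonas aeruginosa culture filtrate used as stimulus; plate controls were PAF-stimulated DMSO wells for no effect and unstimulated DMSO wells for full effect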
Details: KKLEB NF-kB-GFP reporter, GFP fluorescence overnight, at 5 µM, active compounds read high

SMILES	inhibition
CCOC(=O)c1c(C)[nH]c(C)c1C(=O)CSc1nc(N)cc(N)n1	-5.9% (inactive)
O=C(Nc1ncc([N+](=O)[O-])s1)C1COc2ccccc2O1 (stereo unspecified)	60.8% (active)
COc1cccc(OC)c1C(=O)Nc1ccc(Cc2ccncc2)cc1	-1.5% (inactive)
CC(OC(=O)CNC(=O)c1ccc(Cl)c([N+](=O)[O-])c1)C(=O)NCc1ccco1 (stereo unspecified)	5.2% (inactive)
O=C(O)c1ccc2c(=O)n3c(nc2c1)/C(=C/c1ccc(Cl)c([N+](=O)[O-])c1)CC3	-4% (inactive)
O=C(Nc1ccc(S(=O)(=O)N2CCCCCC2)cc1)c1c(F)cccc1F	-20.3% (inactive)
O=C(N/N=C/c1cc(Br)c(O)c([N+](=O)[O-])c1)C(O)(c1ccccc1)c1ccccc1	-3.5% (inactive)
OC[C@@H]1CN(C2CCCC2)C[C@H](n2cnc3c(NC4CCC4)ncnc32)O1	6.2% (inactive)
O=C(O)Cc1ccc(NCc2ccccc2Cl)cc1	-14.4% (inactive)
O=C(Nc1cccc2ccccc12)c1onc2c1CCCC2	-10.2% (inactive)
CCN(CC)S(=O)(=O)c1ccc(N2CCCC2)c(NC(=O)c2ccc([N+](=O)[O-])o2)c1	10.6% (inactive)
CCN(Cc1ccccc1)C(=O)CCS(=O)(=O)c1ccc2c(c1)oc(=O)n2C	-2.4% (inactive)
Cc1nc(N2CCC(C)CC2)c2c(C)c(C(=O)Nc3cc(F)ccc3C)sc2n1	27.1% (inactive)
CCN(CC)C(=O)N1CCN(C(=O)c2ccc(C)cn2)CC1	7.5% (inactive)
COc1cccc(CCNC(=O)COc2cccc3c2OC(C)(C)C3)c1	17.3% (inactive)
COC1(C2=NCCN2)COc2ccccc2O1 (stereo unspecified)	9.5% (inactive)
COc1ccc(CNC(=O)C(c2ccc(O)cc2)N(Cc2ccco2)C(=O)c2snc(C(N)=O)c2N)cc1 (stereo unspecified)	80.2% (active)
CCCCn1c(N)c(N(CC(C)C)C(=O)c2ccc(-n3c(C)ccc3C)cc2)c(=O)[nH]c1=O	14.1% (inactive)
COc1cc(OC)cc(C(=O)N[C@H](C(=O)NNC(=O)c2ccc(Br)cc2)C(C)C)c1	-8.2% (inactive)
O=C(COc1ccc(-n2cnnn2)cc1)Nc1ccccc1Cl	-3.5% (inactive)
O=C(Cc1ccc(Cl)c(Cl)c1)Nc1ccc(SC(F)F)cc1	60.8% (active)
CC(=O)c1ccc(NC(=O)C(C)N(C)CC(=O)Nc2ccccc2Cl)cc1 (stereo unspecified)	2.6% (inactive)

SMILES	inhibition
Cc1cccc(NC(=O)CSc2nnc(CCCCCNC(=O)OC(C)(C)C)o2)c1C	-6.7% (inactive)
COc1cccc(N2CCN(CC(=O)Nc3ccnn3C3CCCC3)CC2)c1	-19% (inactive)
S=c1[nH]nc(-c2ccco2)n1/N=C/c1ccc(Br)s1	5.5% (inactive)
O=C(CSc1ncnc2scc(-c3ccccc3)c12)NCc1ccc2c(c1)OCO2	13.3% (inactive)
C=CCNC(=O)c1ccc2c3n(nc2c1)-c1ccc(C)cc1CO3	-75.6% (inactive)
Cc1ccc(/C=N/NC(=O)COc2ccccc2-c2ccccc2)cc1	51.1% (active)
O=C(Nc1ccc2c(c1)OCO2)C1CC(c2c(F)cccc2Cl)=NO1 (stereo unspecified)	13.8% (inactive)
CCC(=O)N(Cc1cc2ccccc2[nH]c1=O)c1ccc(OC)cc1	-0.6% (inactive)
Oc1c(Cl)cc(Cl)c(Cl)c1Cc1c(O)c(Cl)cc(Cl)c1Cl	65.4% (active)
c1ccc(C(=NNc2nc3ccccc3s2)c2ccccn2)cc1	-25.7% (inactive)
CCNc1nc(N)nc(Oc2ccc(OCC)nn2)n1	-19.3% (inactive)
Cn1cc(C2OC(=O)c3ccccc32)c2ccccc21 (stereo unspecified)	41.4% (inactive)
CC(=O)N1c2ccc(S(=O)(=O)NCCC(=O)N(C)C3CCCCC3)cc2CC1C (stereo unspecified)	3.2% (inactive)
O=c1c(/C=N/O)coc2ccc(Cl)cc12	0.9% (inactive)
O=C(COC(=O)c1cccnc1Cl)Nc1ccc(S(=O)(=O)N2CCOCC2)cc1	5.3% (inactive)
O=C(COc1ccc(S(=O)(=O)N2CCOCC2)cc1Cl)N1CCOCC1	1.5% (inactive)
OCCNc1nc(Nc2ccc(Cl)c(Cl)c2)nc2ccccc12	87.5% (active)
Cc1nnc(NC(=O)CSc2nc(C3CCCCC3)nc3ccccc23)s1	22.6% (inactive)
O=C(CNC(=O)N1CC(=O)Nc2ccccc21)Nc1ccc(Br)cc1F	-4.5% (inactive)
COC(=O)[C@@H]1C[C@H]2CC[C@H](O)C[C@H]2N1Cc1ccc(N2CCN(C)CC2)cc1	0.1% (inactive)
O=C(Nc1ccccc1)c1ccccc1Br	-3.5% (inactive)
CC(C)(C)NC(=O)Cn1c(SCC(=O)Nc2nccs2)nc2ccccc21	-6.3% (inactive)

SMILES	inhibition
Cc1ccc(CC(=O)Nc2ccc(OC(F)F)c(Cl)c2)cc1C	2.1% (inactive)
C=C1C(=O)[C@]23C[C@H]1CCC2[C@@]1(C)C(C[C@@H]3O)[C@](C)(C(=O)O)CC[C@@H]1O (stereo partly specified)	82.6% (active)
COc1cccc2c1C(=O)c1c(O)c3c(c(O)c1C2=O)CC(O)(C(C)=NNC(=O)c1ccc(Cl)c(Cl)c1)CC3OC1CC(N)C(O)C(C)O1 (stereo unspecified)	81.2% (active)
COc1ccc(C(C(=O)NC2CCCCC2)N(C(=O)CCl)c2ccccc2Cl)cc1 (stereo unspecified)	-13.3% (inactive)
CC[C@]1(O)C[C@@H]2CN(CCc3c([nH]c4ccccc34)[C@@](C(=O)OC)(c3cc4c(cc3OC)N(C)[C@H]3[C@@](O)(C(=O)OC)[C@H](OC(C)=O)[C@]5(CC)C=CCN6CC[C@]43[C@@H]65)C2)C1	57.6% (active)
CC(C)C[C@H]1CNC(=S)N1C[C@H]1CCCN1C[C@H](Cc1ccc(O)cc1)N1C[C@H](Cc2ccc(O)cc2)N(CC2CCCCC2)C1=S	65.6% (active)
Cc1ccc([C@H]2C[C@H](O)[C@@H](n3cc(COC(=O)c4ccccc4)nn3)CN2C(=O)C2CCCCC2)cc1	1.3% (inactive)
COC(=O)c1cc(C(=O)N(Cc2ccccc2)c2ccccn2)cc([N+](=O)[O-])c1	5% (inactive)
O=C(NNC(=O)c1ccccc1O)c1ccccc1O	61.7% (active)
COC(=O)C1=C(C)NC(=O)/C1=C/c1ccc(CNS(=O)(=O)c2ccc(C)cc2)o1	-6.4% (inactive)
CN(C)c1ccnc2sc3c(=O)n(Cc4ccccc4)cnc3c12	80.2% (active)
Cc1ccc(NC(=S)Nc2ncccc2C)c(C)c1	-2.7% (inactive)
COc1ccc(C(C#N)=C2C=CC(=NO)c3ccccc32)cc1	84.7% (active)
CCC(C)[C@H]1COCCS(=O)(=O)N1Cc1ccc(C)cc1 (stereo partly specified)	-9.6% (inactive)
O=C(Nc1nnc(S(=O)(=O)N2CCCCCC2)s1)c1cccc(Br)c1	57% (active)
COCCn1c(C)cc(C(=O)CN2c3cccc4cccc(c34)S2(=O)=O)c1C	18.2% (inactive)
CCc1nc2c(OCCc3cccc(OC)c3)cccn2c1N(C)C(=O)c1ccc(C)cc1	5.8% (inactive)
O=C1OC(Oc2ccc(Br)cc2)(c2ccccc2)c2ccccc21 (stereo unspecified)	50.3% (active)
O=C(O)CCc1nc2cc(Cl)ccc2n(Cc2ccccc2)c1=O	2.1% (inactive)
Cc1noc(C)c1C(=O)N1CCC1(C)C(=O)NS(=O)(=O)c1ccc(C#N)cc1 (stereo unspecified)	1.8% (inactive)
CC(C)(C)C1CCC(C(=O)NCC(c2cccs2)N2CCOCC2)CC1 (stereo unspecified)	21.5% (inactive)
COC(=O)c1scc(C)c1NC(=O)CSc1ccc(Cl)cc1	-3.3% (inactive)

SMILES	inhibition
Cc1ccc(C=O)c([B-](F)(F)F)c1	-9.8% (inactive)
NC(=O)CSc1nnc(-c2cccc(S(=O)(=O)N3CCOCC3)c2)o1	-5.1% (inactive)
CCOC(=O)CSc1ccccn1	-2.8% (inactive)
CC(=O)c1cccc(NC(=S)N2CCN(S(C)(=O)=O)CC2)c1	-11.2% (inactive)
Oc1c(C(c2cccs2)N2CCN(c3ccc(F)cc3)CC2)sc2ncnn12 (stereo unspecified)	17.4% (inactive)
COc1ccc(NC(=S)SC)cc1OC	59.7% (active)
CC(=O)N(CN1C(=O)C2CC=CCC2C1=O)c1cccc(Cl)c1 (stereo unspecified)	-5.3% (inactive)
CCC(C(=O)NCc1cccnc1)n1nc(C)c2sc3ccccc3c2c1=O (stereo unspecified)	9.9% (inactive)
COCCN(C(=O)CCC(=O)Nc1ccccn1)C(C(=O)NCCC(C)C)c1ccc(OC)cc1 (stereo unspecified)	-7.9% (inactive)
CCN(CC)S(=O)(=O)c1ccc2[nH]c(=O)cc(C(=O)N(C)C3CCS(=O)(=O)C3)c2c1 (stereo unspecified)	-1.3% (inactive)
Cc1cc2nc(-c3ccc(Cl)cc3)c(Cc3cccc(F)c3)n2c(C)c1Br	17.5% (inactive)
O=c1c2c(ncn1Cc1ccccc1)nc1n2CCC1	1.3% (inactive)
NC(=O)c1nsc(C(=O)N(CC(=O)NCc2ccc(F)cc2)Cc2ccco2)c1N	6.2% (inactive)
Cn1c(=O)c2c(n(Cc3ccccc3)c1=O)NC(=O)C2CC(=O)N1CCc2ccccc2C1 (stereo unspecified)	18% (inactive)
COc1cccc(N(C(=O)c2snc(C(N)=O)c2N)C(C(=O)NCC2CCCO2)c2c[nH]c3ccccc23)c1 (stereo unspecified)	-0.6% (inactive)
NC(=S)c1ccc(C(N)=S)o1	14.6% (inactive)
CC(C)C(=O)Nc1c2c(nn1-c1ccccc1)CSC2	7% (inactive)
O=C(CCl)Nc1cccc(CP(=O)(c2ccccc2)c2ccccc2)c1	58% (active)
Cc1ccc(S(=O)(=O)NNC(=O)/C=C/c2cccc(F)c2)cc1	-21.5% (inactive)
Cc1cc(C(=O)CCC(=O)NNC(=O)c2ccccc2O)c(C)s1	-22% (inactive)
